From the supplement of paper PMC12297408
Counter-ions that a name gives are not always drawn. Hit rate of the full screen: of about 1,300 compounds, about 40 (3%) showed activity. The list comes from a sample in which actives are over-represented; it also holds similar structures and randomly drawn compounds. Unmarked numbers belong to inactive results.

Tested on: Plasmodium falciparum NF54/iGP1_RE9H ulg8 stage V gametocytes
Test: gametocyte viability (luciferase signal relative to DMSO control) (% of DMSO control); higher = less gametocytocidal activity, active = 50 or less
Conditions: exposure time: 72 h
In short: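 Gametocyte viability is reported relative to the average of DMSO vehicle wells on the same plate. The assay used day-12 stage V NF54/iGP1_RE9Hulg8 gametocytes at ~2.5% gametocytemia and 3% hematocrit, in 0.5% Albumax II medium, added to 96-well plates of compounds spotted in nanolitre volumes for final 10 µM or 1 µM, one well each. After 72 h at 37 °C, 90 µl was mixed with 10 µl D-luciferin (30 mg/ml), and luminescence was recorded with an IVIS Lumina II.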

SMILES	gametocyte viability (concentration: 1 µM)	gametocyte viability (concentration: 10 µM)
CC(C)(C)NC(=O)[C@@H]1C[C@@H]2CCCC[C@@H]2CN1C[C@@H](O)[C@H](Cc1ccccc1)NC(=O)[C@H](CC(N)=O)NC(=O)c1ccc2ccccc2n1 [Saquinavir mesylate]	82.4	78.9
COc1cc(NC(C)CCCN)c2ncccc2c1 (stereo unspecified) [Primaquine diphosphate]	83.1	35.1 (active)
CN/C(=N\CCSCc1nc[nH]c1C)NC#N [Cimetidine]	100	94.5
CC=C(C)C(=O)OC1C(OC(C)=O)C2(CO)C(O)CC3(C)C(=CCC4C5(C)CCC(OC6OC(C(=O)O)C(OC7OC(CO)C(O)C(O)C7O)C(O)C6OC6OC(CO)C(O)C(O)C6O)C(C)(CO)C5CCC43C)C2CC1(C)C (stereo not drawn) [Beta-Escin]	90.1	93.2
CC(=O)OCC(=O)[C@@]1(O)CC[C@H]2[C@@H]3CCC4=CC(=O)CC[C@]4(C)[C@@]3(F)[C@@H](O)C[C@@]21C [Fludrocortisone acetate]	79.5	75.8
C=CC1=C(C(=O)O)N2C(=O)[C@@H](NC(=O)/C(=N\O)c3csc(N)n3)[C@H]2SC1 [Cefdinir]	80.8	83.8
CNC1(C)C2CCC(C2)C1(C)C (stereo unspecified) [Mecamylamine hydrochloride]	93.8	94.3
O=C(N/N=C/c1ccc([N+](=O)[O-])o1)c1ccc(O)cc1 [Nifuroxazide]	95.9	30.6 (active)
CC1(C)O[C@@H]2C[C@H]3[C@@H]4C[C@H](F)C5=CC(=O)C=C[C@]5(C)[C@H]4[C@@H](O)C[C@]3(C)[C@]2(C(=O)CO)O1 [Flunisolide]	87.5	88.9
CN(C)CCOC(c1ccccc1)c1ccccc1.Cn1c(=O)c2[nH]c(Cl)nc2n(C)c1=O [Dimenhydrinate]	89	94
N=C(N=C(N)N)N1CCOCC1 [Moroxidine hydrochloride]	83.9	87.9
NCCc1cc[nH]n1 [Betazole hydrochloride]	94.2	94.2
N/C(=N\C(=O)c1nc(Cl)c(N)nc1N)NCc1ccccc1 [Benzamil hydrochloride]	88.7	81.1
CN1CCN(CCCN2c3ccccc3Sc3ccc(S(=O)(=O)N(C)C)cc32)CC1 [Thioproperazine dimesylate]	81.7	52.8
CCN(CC)CCNC(C(=O)OCCC(C)C)c1ccccc1 (stereo unspecified) [Camylofine chlorhydrate]	79.9	85.5
CC(=O)OC[C@H]1O[C@@H]([S-])[C@H](OC(C)=O)[C@@H](OC(C)=O)[C@@H]1OC(C)=O.CCP(CC)CC.[Au+] [Auranofin]	82.6	3.03 (active)
CC(Oc1c(Cl)cccc1Cl)C1=NCCN1 (stereo unspecified) [Lofexidine]	92.5	90.5

SMILES	gametocyte viability (concentration: 1 µM)	gametocyte viability (concentration: 10 µM)
CC(=O)OCC(=O)[C@@]12OC3(CCCC3)O[C@@H]1C[C@H]1[C@@H]3CCC4=CC(=O)C=C[C@]4(C)[C@@]3(F)[C@@H](O)C[C@@]12C [Amcinonide]	93.1	92.1
Cc1cc(-n2c(=O)[nH]c(=O)n(C)c2=O)ccc1Oc1ccc(SC(F)(F)F)cc1 [Toltrazuril]	86.4	84.2
CCOC(=O)c1ccc(OC(=O)CCCCCNC(=N)N)cc1 [Gabexate mesilate]	88.8	92
CN1CCC(=C2c3ccccc3CCc3cccnc32)CC1 [Azatadine maleate]	79.7	80.8
CCCNCC(O)COc1ccccc1C(=O)CCc1ccccc1 (stereo unspecified) [Propafenone hydrochloride]	81.6	75.7
Cc1[nH]c(=O)c(C#N)cc1-c1ccncc1 [Milrinone]	81	82.1
Cc1cc(N)c2ccccc2[n+]1CCCCCCCCCC[n+]1c(C)cc(N)c2ccccc21 [Dequalinium dichloride]	83.5	36.1 (active)
NNC(=O)c1ccncc1 [Isoniazid]	80.8	83.4
CCCOc1ccc(C(=O)OCCN(CC)CC)cc1N [Proparacaine hydrochloride]	98.5	105
C[C@@H](O)[C@H]1C(=O)N2C(C(=O)O)=C(SCCNC=N)C[C@H]12 [Imipenem]	88.8	87.5
CCCc1nc(C)c2c(=O)nc(-c3cc(S(=O)(=O)N4CCN(CC)CC4)ccc3OCC)[nH]n12 [Vardenafil]	70.1	43.9 (active)
CCCNC(C)C(=O)Nc1c(C)csc1C(=O)OC (stereo unspecified) [Articaine hydrochloride]	81.9	83
O=C1CC2(CCCC2)CC(=O)N1CCCCN1CCN(c2ncccn2)CC1 [Buspirone hydrochloride]	83.9	65.7
NC(=O)C(c1ccccc1)(c1ccccc1)[C@@H]1CCN(CCc2ccc3c(c2)CCO3)C1 [Darifenacin hydrobromide]	81.7	84.2
CN(C)CCOC1=Cc2ccccc2Sc2ccc(Cl)cc21 [Zotepine]	91.1	86
COc1cc(N)c(Cl)cc1C(=O)NC1CCN(CCCOc2ccc(F)cc2)CC1OC (stereo unspecified) [Cisapride]	95.9	96.7
